Experimental findings from PubChem BioAssay (NCATS) are described below.

A number with no mark means an inactive call. Results filed as inconclusive are left out. Activity calls are given as the source filed them. Calls follow the shape of the dose curve; as a rule, active = well fitted curve in the direction sought with a large enough effect; inconclusive = small, poorly fitted or top-dose-only effect, or another doubt; inactive = no such curve, though single readings can be large; an effect the other way counts as inactive or inconclusive.

Experiment [1] is described as follows: Quantitative High-Throughput drug screen in 47 multiple myeloma cell lines against the NCATS MIPE library collection: FR4_PLB cell viability assay (AID 1918924; also: nearly all actives have a fitted effect of over 35% in size; also: potency is read from the fitted curve at half-maximal effect). Put shortly:
(§1)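 Steps: seed 500 cells per well; pin-transfer MIPE 4.0 library; incubate 48 h at 37C, 5% CO2, humidified; add CellTiter-Glo, 5 min room temperature; read luminescence.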

Experiment [2] can be described thus: Quantitative High-Throughput drug screen in 47 multiple myeloma cell lines against the NCATS MIPE library collection: Delta47_JCRB cell viability assay (AID 1918925; also: nearly all actives have a fitted effect of over 45% in size; also: potency is read from the fitted curve at half-maximal effect). Put shortly:
(§2)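 Luminescent ATP measurement with CellTiter-Glo gives viability, scaled between DMSO-only wells (100%) and media-only wells (0%). Cells, 500 per well, faced library compounds for 48 hours at 37C.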

Experiment [3] in a line: Quantitative High-Throughput drug screen in 47 multiple myeloma cell lines against the NCATS MIPE library collection: EJM_DSMZ cell viability assay (AID 1918926; also: nearly all actives have a fitted effect of over 30% in size; also: potency is read from the fitted curve at half-maximal effect). Put shortly: as §2
Experiment [4] can be described thus: Quantitative High-Throughput drug screen in 47 multiple myeloma cell lines against the NCATS MIPE library collection: AMO1_DSMZ cell viability assay (AID 1918927; also: nearly all actives have a fitted effect of over 30% in size; also: potency is read from the fitted curve at half-maximal effect). An outline of the steps:
as §2

Experiment [5] in a line: Quantitative High-Throughput drug screen in 47 multiple myeloma cell lines against the NCATS MIPE library collection: ARP1_JJKsccF8 cell viability assay (AID 1918928; also: nearly all actives have a fitted effect of over 40% in size; also: potency is read from the fitted curve at half-maximal effect). Put shortly:
(§3)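 Cell viability inhibition in this qHTS is measured via ATP content (CellTiter-Glo) after 48 h drug exposure at 37 °C. Wells hold 500 cells; DMSO-treated wells define 100% and medium-only wells 0%.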

Experiment [6] in a line: Quantitative High-Throughput drug screen in 47 multiple myeloma cell lines against the NCATS MIPE library collection: ARD_JJKsccE7 cell viability assay (AID 1918929; also: potency is read from the fitted curve at half-maximal effect). An outline of the steps: as §2
Experiment [7] in a line: Quantitative High-Throughput drug screen in 47 multiple myeloma cell lines against the NCATS MIPE library collection: Karpas620_DSMZ cell viability assay (AID 1918959). Also: nearly all actives have a fitted effect of over 30% in size. An outline of the steps:
as §1

A short description of experiment [8]: Quantitative High-Throughput drug screen in 47 multiple myeloma cell lines against the NCATS MIPE library collection: KMM1_JCRB cell viability assay (AID 1918960). Also: nearly all actives have a fitted effect of over 30% in size. Also: potency is read from the fitted curve at half-maximal effect. Put shortly:
as §3

The nature of experiment [9]: Quantitative High-Throughput drug screen in 47 multiple myeloma cell lines against the NCATS MIPE library collection: JIM3_ECACC cell viability assay (AID 1918963; also: nearly all actives have a fitted effect of over 35% in size; also: potency is read from the fitted curve at half-maximal effect). An outline of the steps: as §1
Experiment [10] is described as follows: Quantitative High-Throughput drug screen in 47 multiple myeloma cell lines against the NCATS MIPE library collection: JIM1_ECACC cell viability assay (AID 1918964). Put shortly: as §2
For experiment [11], the target named is Glutathione peroxidase 1 (Homo sapiens) (UniProt P07203). Description: Primary qHTS Assay for Inhibitors of Recombinant Selenoprotein Glutathione Peroxidase 1 (GPX1) (AID 1845191). Also: nearly all actives have a fitted effect of over 65% in size. As to activity, negative = inhibition: % is scaled to controls: 0 for no effect and ±100 for the full control effect. An outline of the steps:
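GR-coupled readout: NADPH consumption tracked by fluorescence, ex 340/em 450 nm, at t=0 and after 15 min at RT. Final mix 10 nM GPX1, 1 mM GSH, 0.5 mM CHP, 0.5 mM NADPH, 100 nM GR, 0.01% BSA, following 30 min enzyme–compound preincubation.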

The target of experiment [12] is Phospholipid hydroperoxide glutathione peroxidase GPX4 (Homo sapiens) (UniProt P36969). Kind of experiment: Primary qHTS Assay for Inhibitors of Recombinant Selenoprotein Glutathione Peroxidase 4 (GPX4) (AID 1845192). Also: series mostly up to about 50 µM; % is scaled to controls: 0 for no effect and ±100 for the full control effect; nearly all actives have a fitted effect of over 65% in size. An outline of the steps: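 Steps: GPX4 plus compound, 30 min RT; add GR/GSH/NADPH master mix; start with cumene hydroperoxide; read 340/450 nm fluorescence at 0 and 15 min. Finals were 200 nM GPX4, 1 mM GSH, 0.5 mM CHP, 0.5 mM NADPH, 100 nM GR.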
Chain of Phospholipid hydroperoxide glutathione peroxidase GPX4 (Homo sapiens) (P36969 whole entry, looked up): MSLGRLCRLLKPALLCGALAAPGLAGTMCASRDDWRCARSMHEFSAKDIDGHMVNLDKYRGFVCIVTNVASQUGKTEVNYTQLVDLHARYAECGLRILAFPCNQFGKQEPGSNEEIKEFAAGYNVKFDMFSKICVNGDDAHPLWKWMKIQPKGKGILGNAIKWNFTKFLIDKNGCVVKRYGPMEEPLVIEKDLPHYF

Experiment [13] can be described thus: Quantitative High-Throughput drug screen in 47 multiple myeloma cell lines against the NCATS MIPE library collection: Karpas417_ECACC cell viability assay (AID 1918961). Also: potency is read from the fitted curve at half-maximal effect. An outline of the steps: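 CellTiter-Glo luminescence (ATP) after 48 h compound exposure, 37C/5% CO2; 500 cells/well; MIPE 4.0 approved/investigational drugs pinned in; DMSO = 100%, media only = 0% viability.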

The nature of experiment [14]: Quantitative High-Throughput drug screen in 47 multiple myeloma cell lines against the NCATS MIPE library collection: KHM11_PLB cell viability assay (AID 1918962). Also: potency is read from the fitted curve at half-maximal effect; nearly all actives have a fitted effect of over 35% in size. An outline of the steps: as §1
Experiment [15] addresses Luciferin 4-monooxygenase (Photinus pyralis) (UniProt P08659). Kind of experiment: Primary firefly luciferase (FLuc) qHTS assay for identification of artifact compounds. (AID 1845220). Also: nearly all actives have a fitted effect of over 60% in size. To be noted: outcome: dose series up to 54.1 µM unless noted. An outline of the steps:
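Titrated compounds were incubated 15 min at RT, protected from light, with luciferin and ATP at 10 uM; reaction started with 10 nM FLuc, luminescence imaged at 5 min, and concentration-response fitted by Hill equation.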
(Quantitative high-throughput screening tests each substance at several concentrations.)

The nature of experiment [16]: Primary fluorescence-based thiol-reactive (MSTI) qHTS assay for identification of artifact compounds. (AID 1845221).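 Also: series mostly up to about 54 µM; thiol-reactive compounds lower the probe fluorescence signal; nearly all actives have a fitted effect of over 65% in size.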 An outline of the steps:
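One-hour, room-temperature, dark incubation of compound with 4 uM MSTI in PBS (pH 7.4, 2% DMSO) precedes a fluorescence read at 525 nm excitation, 598 nm emission; Hill-equation fitting yields concentration-response values.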

Experiment [17] relates to Nanoluciferase (engineered Oplophorus gracilirostris luciferase). Description: Primary Nanoluciferase (NLuc) qHTS assay for identification of artifact compounds. (AID 1845222).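 Also: NLuc secreted into diluted conditioned medium of S16 cells; series mostly up to about 54 µM; 0% = DMSO and -100% = no enzyme.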 Put shortly:
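qHTS format, against NLuc in S16 cell-conditioned medium. Nano-Glo substrate 1:100 was added after 15 min at room temperature. Luminescence was taken after a further 5 min.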

Experiment [18] in a line: Primary redox qHTS assay for identification of artifact compounds. (AID 1845223). Put shortly:
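Redox-cycling detection via DTT (250 uM final) oxidation coupled to Amplex Red (25 uM)/HRP (250 mU/mL) in HBSS. 15 min preincubation plus 30 min after DTT, room temperature. Ex/Em 525/598 nm; 4-parameter Hill fit against DMSO and 10 uM DA3003.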

Chain of Glutathione peroxidase 1 (Homo sapiens) (P07203 whole entry, looked up): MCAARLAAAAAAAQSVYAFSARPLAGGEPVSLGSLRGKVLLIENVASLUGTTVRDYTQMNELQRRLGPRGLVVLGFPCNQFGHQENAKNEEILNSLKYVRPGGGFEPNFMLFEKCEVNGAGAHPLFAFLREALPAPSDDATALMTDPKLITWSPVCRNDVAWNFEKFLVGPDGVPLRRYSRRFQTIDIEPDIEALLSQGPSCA

As to `COc1cc(OC)c(OC)cc1C=O`, the Potency entry in experiment [1], in experiment [2], in experiment [3], in experiment [4], in experiment [5] and in experiment [6] was “inactive” in each case. Further, the Potency result in experiment [7], in [8] and in [9] was “inactive” throughout. The molecule was called inactive in experiment [10].

Turning to `COC1CC(=C(c2cccs2)c2cccs2)C[N+](C)(C)C1` (stereo unspecified), the Potency entry in [11] and in [12] was “inactive” throughout.

For the molecule `C[C@](O)(CS(=O)(=O)c1ccc(F)cc1)C(=O)Nc1ccc(C#N)c(C(F)(F)F)c1`, the Potency result in experiment [11] and in experiment [12] was “inactive” throughout. Besides, the Potency in experiment [1] is 14800 nM (active); in experiment [2] it was 372 nM (active); in experiment [3] it was 372 nM (active); in experiment [4], 662 nM (active); in experiment [5], 18700 nM (active); in [6], 1050 nM (active). Besides, the Potency is 8330 nM (active) in [8], 935 nM (active) in experiment [13], 833 nM (active) in experiment [14] and 2350 nM (active) in experiment [9].

As to `CC(C)NC(C)C`, the Potency entry in experiment [11] and in [12] was “inactive” each time.

Take `C=CCN1C[C@H](C)N([C@H](c2ccc(C(=O)N(CC)CC)cc2)c2cccc(OC)c2)C[C@H]1C`: the results for the outcome in experiment [11] and in experiment [15] were “inactive [at 9.52 µM]” and “inactive [at 11.6 µM]”, respectively. Further, the activity change, negative = inhibition in experiment [12] is -0.741% [at 9.73 µM]. Further, the activity change, negative = thiol reactive in [16] was 24.3% [at 11.5 µM]. The activity, negative = inhibition in experiment [17] is 1.52% [at 11.6 µM]. Also, the redox activity (% of DA3003) in [18] is 9.33% [at 11.5 µM].

For the molecule `C[N+]1(CCF)[C@@H]2CC[C@H]1CC(OC(=O)C(O)(c1ccccc1)c1ccccc1)C2` (stereo partly specified), the Potency entry in experiment [11] and in [12] was “inactive” each time.

Consider `C[C@]12Cc3cn[nH]c3C[C@@H]1CC[C@@H]1[C@@H]2CC[C@@]2(C)[C@H]1CC[C@]2(C)O`, for which the Potency entry in experiment [11] and in [12] was “inactive” throughout.

On to `C[C@]12CC[C@H]3[C@@H](CC[C@@]45O[C@H]4C(O)=C(C#N)C[C@]35C)[C@H]1CC[C@H]2O`, for which the Potency result in experiment [11], in [12], in experiment [3], in experiment [4], in [5] and in experiment [7] was “inactive” each time. Further, the Potency entry in experiment [8], in experiment [13] and in [9] was “inactive” in each case. Moreover, in experiment [10], the molecule was classed as inactive.
